Screening data deposited in PubChem by National Center for Advancing Translational Sciences (NCATS).
VDR inhibitor: inhibitors of human vitamin D receptor. P11473. VDR-SRC2-3 peptide fluorescence polarization, 2 h. Potency, µM, for the others: max response, negative = inhibition, actives largely listed as inhibitors. 0.93% of 400,000 active; further: on the % scale 0 is the no-effect control and ±100 the full control effect
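Two reagent solutions held at 4 deg C in the dark were dispensed, compounds pinned at 23 nl, and the mixture incubated 2 h at room temperature. Read-out: fluorescence polarization of VDR–SRC2-3 peptide binding.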
ALOX12 inh: ALOX12 (human) lipoxygenase inhibition | purified 12hLO, xylenol orange hydroperoxide absorbance | Potency, µM (series often up to 108 µM), without a hit: at the top dose activity change, negative = inhibition, usual class: inhibitors | 1.1% of 580,000 active; further: on the % scale 0 is the no-effect control and ±100 the full control effect
Target sequence (P18054 whole entry, looked up): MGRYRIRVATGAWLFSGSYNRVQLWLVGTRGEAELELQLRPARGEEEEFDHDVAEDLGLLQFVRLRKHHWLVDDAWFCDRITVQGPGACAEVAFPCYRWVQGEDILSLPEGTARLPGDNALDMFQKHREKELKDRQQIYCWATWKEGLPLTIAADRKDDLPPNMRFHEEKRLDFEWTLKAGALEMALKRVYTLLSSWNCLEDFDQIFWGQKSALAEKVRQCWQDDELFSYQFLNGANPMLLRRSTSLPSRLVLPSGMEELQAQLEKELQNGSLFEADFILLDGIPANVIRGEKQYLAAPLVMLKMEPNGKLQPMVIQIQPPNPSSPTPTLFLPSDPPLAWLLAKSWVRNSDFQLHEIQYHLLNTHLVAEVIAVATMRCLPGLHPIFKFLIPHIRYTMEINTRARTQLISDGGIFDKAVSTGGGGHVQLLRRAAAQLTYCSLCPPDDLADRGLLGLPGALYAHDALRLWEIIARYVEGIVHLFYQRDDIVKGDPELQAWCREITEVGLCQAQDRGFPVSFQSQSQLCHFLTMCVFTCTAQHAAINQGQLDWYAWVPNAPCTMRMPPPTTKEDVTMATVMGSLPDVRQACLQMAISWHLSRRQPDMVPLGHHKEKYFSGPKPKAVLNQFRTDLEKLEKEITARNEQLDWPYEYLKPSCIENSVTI
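Hydroperoxide product was detected by ferrous iron/xylenol orange as the 573 to 405 nm absorbance ratio. Arachidonic acid at 40 uM (final) was turned over for 30 min at room temperature by 150 nM human 12hLO, pH 7.0 Hepes buffer, after 15 min compound preincubation.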
GRP78 ERSR act: inducers of ER stress response in human glioma cells. U87-MG GRP78 promoter luciferase reporter, 16 h. Potency, µM, for the others: at the highest dose activation, usual class: activators. 0.02% of 420,000 active; further: series mostly up to about 76 µM; % of control where 0% means no effect; nearly all actives have a fitted effect of over 35% in size
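Stably transfected U87-MG glioma cells carrying a GRP78-based luciferase sensor; 16 h compound incubation. Luminescence end-point read 10 min after Bright-Glo addition at room temperature.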
Sfp inh: blocks B. subtilis Sfp PPTase activity | Q9F4F7 | Biochemical Sfp PPTase activity, qHTS | Potency, µM, without a hit: largest response in the series, negative = inhibition, most hits filed as inhibitors | 3.5% of 310,000 active;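 further: the enzyme is Sfp with the accession as filed and its product quenches rhodamine fluorescence; 0% = enzyme reaction without inhibitor and -100% = no enzyme wells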
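Fluorescence-quenching assay: 15 nM Sfp-PPTase preincubated 15 min at room temperature with compound, then 5 uM rhodamine-CoA and 12.5 uM BHQ-2-labelled YbbR peptide added. Fluorescence (ex 525/em 598 nm) read at start and after 30 min; difference gives rate.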
G9a block: blocks human histone lysine methyltransferase G9a; 8.8% of 350,000 active; G9a H3K9 monomethylation, AlphaScreen, 2 h; Potency, µM (titrated, usually from 102 µM), for the others: at the top dose activity, negative = inhibition, most hits filed as inhibitors; Q96KQ7; further: on the % scale 0 is the no-effect control and ±100 the full control effect; nearly all actives have a fitted effect of over 75% in size
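AlphaScreen detection with an anti-monomethyl H3K9 antibody quantified product after a 2 h room-temperature reaction containing 500 nM biotinylated H3K9 peptide, 20 µM SAM and 20 nM enzyme, which had been preincubated 15 min with compound.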
An asterisk follows results filed as active; ? = inconclusive; nt = no result given; ! = not confirmed by another sample; [ ] = another dose, or the depositor's remark. This excerpt belongs to a sample that is enriched for hits. The call rests on the fitted dose curve; in most records, active means well fitted curve in the direction sought with a large enough effect; inconclusive means small, poorly fitted or top-dose-only effect, or another doubt; inactive means no such curve, though single readings can be large; an effect the other way counts as inactive or inconclusive. Potency means the concentration at half of the fitted maximal effect.

SMILES	VDR inhibitor	ALOX12 inh	GRP78 ERSR act	Sfp inh	G9a block
O=C(OCCOc1ccccc1)c1ccc2nccnc2c1	nt	37%	nt	nt	nt
O=C(N/N=C/c1cccs1)c1ccc(NC(=O)c2ccccc2)cc1	nt	21%	nt	nt	nt
Cc1ccc(Cl)cc1-c1ccc(C=Nc2ccc(N3CCOCC3)cc2)o1	?	?	0%	?	?
COC1C(=O)N(c2cccc(F)c2)C12CCN(S(=O)(=O)c1c(C)nn(C)c1C)CC2 (configuration not stated)	nt	36%	nt	nt	nt
Cc1ccc(C)c(-n2c(C)nc3c(cnn3-c3ccc(F)cc3)c2=O)c1	nt	18%	nt	nt	nt
CCOC(=O)CCC(=O)NCc1ccc2c(c1)cc(C)n2C	12%	0%	-3%	79µM*	8%[0.0925 µM]
CC[C@@H](C)[C@H](NC(=O)OC(C)(C)C)c1nnc(S(=O)(=O)Cc2cc(C)ccc2C)o1	11µM*	404%	-18%	?	79µM*
COc1ccc(/C=N/Nc2nc3ccccc3s2)cc1O	-14%	-7%	-13%	-12%	?
CCn1c(N2CCN(CC(=O)c3c[nH]c4ccccc34)CC2)nc2c1c(=O)[nH]c(=O)n2C	0%	?	-6%	-10%	40µM*
CCc1nccn1S(=O)(=O)c1cc(C)c(C)cc1OC	nt	28%	nt	nt	nt
Cc1ccc(C(=O)Nc2cc(Cl)ccc2-n2cncn2)o1	18%	-29%	0%	nt	8.9µM*
CCN1C(=NCc2ccco2)N[C@@H](c2cccc(F)c2)C(C(=O)OC)=C1C	13%	?	-2%	-5%	40µM*!
O=C1COc2ccc(C(=O)CSc3nnc(Cc4cccs4)n3-c3ccccc3)cc2N1	-16%	3%	-1%	-21%	79µM*
O=C(c1ccc(F)cc1)N1CCC2(CC1)NC(=O)N(c1ccccc1Cl)N2	nt	1.3µM*	nt	nt	nt
COc1ccc(N(C(=O)/C=C\C(=O)Nc2ccc(Cl)cc2)C(C(=O)NCc2ccco2)c2ccc(C)cc2)cc1 (configuration not stated)	12%	-72%	-5%	nt	11µM*
Clc1ccc(C2Cc3ccccc3N2)cc1 (configuration not stated)	nt	-26%	nt	nt	nt
Cc1ccc(OCC(=O)N/N=C/C=C/c2ccco2)c(Br)c1	-26%	40µM*	?	50µM*	45µM*
Cc1ccc2nc(-c3c[nH]c4ccccc34)c(Nc3ccccc3)n2c1	-11%	?	0%	nt	7.9µM*
CCc1nnc(NC(=O)CSc2ccc(-c3ccc(C)cc3)nn2)s1	-13%	-4%	2%	?	50µM*
COc1ccc(/C=C2\CCCC3C2=NN(C(=O)CSc2ncn[nH]2)C3c2ccc(OC)cc2)cc1 (configuration not stated)	4%	-3%	-1%	-15%	-15%[59 µM]
CCCN(CCC)Cc1c(C(=O)N/N=C/C(C)=C\c2ccco2)nnn1-c1nonc1N	18%	?	-4%	-16%	?
Cc1ccc(S(=O)(=O)N2CC(O)C[C@H]2C(=O)OCC(=O)Nc2ccc(N3CCCCC3)cc2)cc1C (some centres not stated)	-4%	-29%	-4%	nt	6.3µM*
CN(C)c1ccc(NC(=O)c2ccc3nsnc3c2)cc1	?	?	-1%	-8%	4.5µM*
Cc1[nH]c(-c2ccccn2)nc(=S)c1Cl	-3%	?	-3%	40µM*	-112%[59 µM]
CCCN1C(=O)/C(=C/c2ccc(C)o2)NC1=S	nt	nt	nt	20µM*	7.9µM*
SMILES	VDR inhibitor	ALOX12 inh	GRP78 ERSR act	Sfp inh	G9a block
Cc1ccc(C)c(NNC(N)=S)c1	-29%	-29%	-4%	50µM*	35µM*
CC(=O)c1ccc2noc(-c3cccc(C)c3)c2c1	-15%	-17%	2%	-8%	18µM*
CCn1ccc(C(=O)N2CC(Oc3ccc(-c4nc(-c5ccccc5)no4)cc3)C2)n1	nt	-10%	nt	nt	nt
Cc1ccc(Sc2c(C)nn(C(C)(C)C)c2OC(=O)CC(C)C)cc1	-6%	-29%	-1%	nt	82%[59 µM]
CCN(C(=O)C1CCC1)C1CC1	nt	0%	nt	nt	nt
COC(=O)NNC(=O)c1ccccc1OC	-3%	7%	-1%	-16%	12%[59 µM]
C=CCOc1ccc(Br)cc1/C=C1/SC(=Nc2ccc(C(=O)O)cc2)NC1=O	-15%	?	1%	-20%	20µM*
CN1CCN(C(=S)c2cn(Cc3ccccc3)c3ccccc23)CC1	0%	-11%	-4%	7%	45µM*
O=C(CSc1ccc(-c2ccco2)nn1)Nc1ccccc1F	?	0%	2%	32µM*	40µM*
CCOc1cc(C(=O)Nc2ccc(S(=O)(=O)Nc3nnc(CC)s3)cc2)cc(OCC)c1OCC	27%	0%	-5%	-4%	?
O=C(Nc1ccc2cn[nH]c2c1)c1ccc2c(c1)OCCN(c1ccccc1)C2	nt	68%[176 µM]	nt	nt	nt
CN1CCN(C(=O)c2ccc(Cn3cc(Cl)cn3)o2)CC1	3%	-6%	-5%	5%	71µM*
CC(/C=N/N1CCN(Cc2ccccc2)CC1)=C\c1ccccc1	2%	-1%	4%	-6%	28µM*
COc1cc(F)ccc1CNCc1cccnc1N1CCOCC1	nt	50%	nt	nt	nt
CC(C)c1ccccc1NC(=O)c1nn(Cc2ccccc2)c(=O)c2ccccc12	nt	-5%	nt	nt	nt
COc1ccc(NC(=O)CN2CCc3ccccc3C2)cc1S(=O)(=O)N1CCOCC1	2%	-12%	-1%	8%	25%[59 µM]
[O-]/[N+](=C\c1cccc(Br)c1)c1ccccc1	?	?	-3%	12%	40µM*
Cn1c(SCC(=O)O)nnc1-c1cccc(NC(=O)c2cccc3ccccc23)c1	14%	6%	0%	-5%	32µM*
CCc1cccc(C)c1Nc1c(-c2ccc(SC)cc2)nc2sccn12	-19%	?	-2%	nt	14µM*
COc1ccc(-n2c(Cn3nnc4ccccc43)nnc2SCC(=O)O)cc1	4%	25%	-2%	21%	-7%[59 µM]
O=C(COc1ccccc1)NC1CCSc2ccccc21 (configuration not stated)	8%	-27%	2%	nt	6.3µM*
COc1ccc(/C=C2\CN(Cc3ccccc3)C/C(=C\c3ccc(OC)cc3OC)C2=O)c(OC)c1	-1%	0%	-2%	?	14µM*
COc1ccc(-n2sc3ccccc3c2=O)cc1	nt	?	-11%	nt	nt
O=C(CNC(=O)c1ccc(Br)o1)NCc1cccc(Cl)c1	-8%	-9%	0%	89µM*	nt
CCC(C)NC(=O)COC(=O)Cc1sc(N)nc1-c1ccc(C)cc1 (configuration not stated)	7%	-14%	-6%	-74%	-10%[59 µM]
CC1=C[C@@H](CNCc2ccccn2)[C@H](C(C)C)C[C@H]1Cc1nnc(-c2ccccc2F)o1	nt	140%[176 µM]	nt	nt	nt
CN(CC(=O)Nc1nccs1)S(=O)(=O)c1ccc(Br)cc1	nt	-5%	nt	nt	nt
NCc1ccc2cc[nH]c2c1	nt	-22%	nt	nt	nt
CN1CCN(c2c(F)cc3c(=O)c(C(=O)O)cn4c3c2SCC4)CC1	7%	?	-6%	3%	7.9µM*!
COc1ccccc1-c1nc(CSc2nc(C)c(C)c(=O)[nH]2)c(C)o1	nt	8%	nt	nt	nt
